Laboratory results reported in PubChem BioAssay.
Activity calls are given as the source filed them. Unless noted, no rule for the calls is given here.

What was measured:
[1] = anti-His antibody binders, primary screen, artefact control for SMM control protein annotation, biochemical, small-molecule microarray, 635 nm fluorescence (AID 1128); details: anti-His Alexa647 antibody binding, higher = more signal;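 also: score merges feature fluorescence with signal-to-noise for each printed compound spot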
[2] = system: Human papillomavirus type 1a E7 protein (residues 1-88); experiment: HPV1a E7 small-molecule binders, primary screen, biochemical, small-molecule microarray, residues 1-88, 635 nm (AID 1129); details: small-molecule microarray binding, fluorescence 635 nm; higher = more signal
[3] = biological target: Focal adhesion kinase 1 (Homo sapiens) (UniProt Q05397); experiment: small-molecule microarray binders of FAK, primary screen, biochemical, 635/667 nm fluorescence, BSA, DTT (AID 1130); details: PTK2 binding, 635 nm fluorescence, higher = more signal;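 also: composite of spot emission at 667 nm and signal to noise over triplicate slides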
Focal adhesion kinase 1 (Homo sapiens), sequence (Q05397 whole entry, looked up): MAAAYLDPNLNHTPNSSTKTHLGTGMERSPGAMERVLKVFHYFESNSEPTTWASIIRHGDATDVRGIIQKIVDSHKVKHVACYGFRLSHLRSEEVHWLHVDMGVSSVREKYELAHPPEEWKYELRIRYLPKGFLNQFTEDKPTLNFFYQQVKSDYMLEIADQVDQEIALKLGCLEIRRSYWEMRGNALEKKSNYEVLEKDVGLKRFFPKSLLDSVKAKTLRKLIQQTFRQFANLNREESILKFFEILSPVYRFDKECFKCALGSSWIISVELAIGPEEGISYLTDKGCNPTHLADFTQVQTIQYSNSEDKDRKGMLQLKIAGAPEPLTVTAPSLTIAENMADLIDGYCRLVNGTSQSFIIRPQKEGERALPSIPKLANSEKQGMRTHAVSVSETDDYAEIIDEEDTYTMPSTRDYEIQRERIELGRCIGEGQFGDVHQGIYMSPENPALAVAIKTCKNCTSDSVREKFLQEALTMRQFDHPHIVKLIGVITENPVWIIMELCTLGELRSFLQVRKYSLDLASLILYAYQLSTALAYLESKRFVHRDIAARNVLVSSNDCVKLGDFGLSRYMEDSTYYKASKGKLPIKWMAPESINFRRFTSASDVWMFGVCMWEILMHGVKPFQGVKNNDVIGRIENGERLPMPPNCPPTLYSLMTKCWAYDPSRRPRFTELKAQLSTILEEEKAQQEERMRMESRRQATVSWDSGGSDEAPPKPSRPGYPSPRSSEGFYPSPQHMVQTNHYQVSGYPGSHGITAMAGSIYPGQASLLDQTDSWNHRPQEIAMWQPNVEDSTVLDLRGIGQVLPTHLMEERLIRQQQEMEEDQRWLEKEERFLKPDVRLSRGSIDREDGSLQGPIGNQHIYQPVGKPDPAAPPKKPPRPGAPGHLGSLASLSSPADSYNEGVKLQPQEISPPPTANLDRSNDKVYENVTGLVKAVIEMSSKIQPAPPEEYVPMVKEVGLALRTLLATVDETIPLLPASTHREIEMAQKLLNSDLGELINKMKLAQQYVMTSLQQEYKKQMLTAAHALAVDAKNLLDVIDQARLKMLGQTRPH

[4] = system: Fibrinogen (Alexa647-labelled); experiment: fibrinogen binders on compound microarrays, profiling panel, artefact control for SMM control-protein annotation, biochemical, small-molecule microarray, 635/667 nm fluorescence (AID 1131); details: fibrinogen-A647 binding fluorescence, higher = more signal;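 also: z-score merges 667 nm fluorescence with per-spot signal-to-noise over triplicate slides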
[5] = biological target: Follistatin (Homo sapiens) (UniProt P19883); experiment: follistatin binders on small-molecule microarrays, primary screen, biochemical, small-molecule microarray, 635/667 nm fluorescence (AID 1132); details: FST binding, 635 nm fluorescence, higher = more signal
Follistatin (Homo sapiens), sequence (P19883 whole entry, looked up): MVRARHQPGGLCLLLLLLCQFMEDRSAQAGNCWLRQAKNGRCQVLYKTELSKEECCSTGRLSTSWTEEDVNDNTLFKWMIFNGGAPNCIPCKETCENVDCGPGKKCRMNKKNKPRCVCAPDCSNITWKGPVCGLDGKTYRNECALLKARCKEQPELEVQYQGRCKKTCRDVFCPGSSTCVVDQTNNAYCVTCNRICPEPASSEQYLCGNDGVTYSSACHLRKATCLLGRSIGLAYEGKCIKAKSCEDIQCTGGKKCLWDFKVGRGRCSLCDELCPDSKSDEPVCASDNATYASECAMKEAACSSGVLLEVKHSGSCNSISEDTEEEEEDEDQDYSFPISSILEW

[6] = biological target: Fibroblast growth factor 2 (Homo sapiens) (UniProt P09038); experiment: FGF2 binders on small-molecule microarrays, primary screen, biochemical, small-molecule microarray, 635/667 nm fluorescence (AID 1133); details: small-molecule microarray binding, FGF2, fluorescence 635/667; higher = more signal
Fibroblast growth factor 2 (Homo sapiens), sequence (P09038 whole entry, looked up): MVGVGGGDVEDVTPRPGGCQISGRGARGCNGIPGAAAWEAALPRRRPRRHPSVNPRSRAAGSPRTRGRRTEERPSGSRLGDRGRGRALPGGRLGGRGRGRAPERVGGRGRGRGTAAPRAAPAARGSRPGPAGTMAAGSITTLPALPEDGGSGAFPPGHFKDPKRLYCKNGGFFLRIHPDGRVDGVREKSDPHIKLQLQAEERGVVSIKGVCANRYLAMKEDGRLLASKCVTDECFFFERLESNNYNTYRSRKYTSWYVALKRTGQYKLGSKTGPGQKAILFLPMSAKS

[7] = mitochondrial membrane potential change in A549 cells, profiling panel, cell-based, JC-1 fluorescence, basal, 24 h, 100 nL (AID 1138); details: higher = more signal;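 also: A549 lung adenocarcinoma cells under basal conditions with no added stimulus; test concentration not given here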
Lefty1 = Lefty1 binders on small-molecule microarrays, primary screen, biochemical, small-molecule microarray, 635/667 nm fluorescence (AID 1139); details: small-molecule microarray binding, fluorescence 635/667; higher = more signal
[8] = system: wheat germ agglutinin (Triticum aestivum), Alexa647-labelled; experiment: wheat germ agglutinin binders on compound microarrays, profiling panel, artefact control for SMM control-protein annotation, biochemical, small-molecule microarray, 635/667 nm fluorescence (AID 1140); details: WGA-A647 binding, 635 nm fluorescence, higher = more signal;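 also: score merges 667 nm feature emission with signal to noise over triplicate slides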
[9] = biological target: Luciferin 4-monooxygenase (Photinus pyralis) (UniProt P08659); experiment: firefly luciferase enzyme inhibitors, primary screen, biochemical, luminescence, purified enzyme, 2006 set (AID 1141); details: SteadyGlo luminescence, 30 min, higher = more signal, called active from +8 up or from −8 down;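 also: cell-free assay with purified firefly luciferase at 100 ng per well in PBS; test concentration not given here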
Luciferin 4-monooxygenase (Photinus pyralis), sequence (P08659 whole entry, looked up): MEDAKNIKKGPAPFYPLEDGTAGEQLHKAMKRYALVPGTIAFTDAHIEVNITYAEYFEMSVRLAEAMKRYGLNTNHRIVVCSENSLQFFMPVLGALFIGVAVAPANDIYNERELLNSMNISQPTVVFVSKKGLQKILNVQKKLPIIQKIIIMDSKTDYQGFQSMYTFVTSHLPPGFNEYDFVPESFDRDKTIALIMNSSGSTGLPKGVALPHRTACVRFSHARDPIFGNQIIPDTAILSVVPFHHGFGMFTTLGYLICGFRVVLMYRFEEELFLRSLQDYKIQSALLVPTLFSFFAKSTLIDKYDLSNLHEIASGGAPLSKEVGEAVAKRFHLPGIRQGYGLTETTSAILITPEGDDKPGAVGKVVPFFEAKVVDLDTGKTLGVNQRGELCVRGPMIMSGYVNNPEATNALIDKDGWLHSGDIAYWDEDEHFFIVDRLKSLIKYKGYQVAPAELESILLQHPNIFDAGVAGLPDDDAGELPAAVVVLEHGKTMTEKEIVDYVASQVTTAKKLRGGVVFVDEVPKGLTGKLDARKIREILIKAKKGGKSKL

[10] = system: Wnt5a (protein binding on small-molecule microarray); experiment: Wnt5a binders on small-molecule microarray, primary screen, biophysical, 635/667 nm fluorescence (AID 1142); details: 635 nm fluorescence, higher = more signal;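 also: fluorescence read at 667 nm with signal to noise per printed feature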
[11] = cell viability in Huh7 cells, primary screen, cytotoxicity control for HCV replication inhibitor project, CellTiter-Glo luminescence, basal, 48 h (AID 1143); details: Huh7 HCV replicon, higher = more signal, called active from +8 up or from −8 down;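 also: Huh7 hepatoma cells carrying a hepatitis C replication reporter with no stimulus; test concentration not given here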
[12] = P. aeruginosa biofilm formation inhibitors, primary screen, PAO1 strain, BacTiter-Glo luminescence, LB-PBS (AID 1144); details: 12 h, higher = more signal
[13] = CREB reporter modulators without forskolin, primary screen, cell-based, PC12, CRE-LacZ reporter, unstimulated (AID 1145); details: no forskolin, luminescence, 4.5 h, higher = more signal, called active from +8 up or from −8 down
[14] = CREB reporter modulators under forskolin, primary screen, cell-based, PC12, CRE-LacZ reporter, forskolin-stimulated (AID 1146); details: luminescence, 4.5 h, higher = more signal, called active from +8 up or from −8 down;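 also: PC12 cells with 6xCRE LacZ reporter stimulated by forskolin 10 µM; beta-galactosidase reporter signal reflecting CREB driven transcription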
[15] = biological target: Streptavidin (Streptomyces avidinii) (UniProt P22629); experiment: streptavidin binders on small-molecule microarray, primary screen, artefact control for SMM compound annotation, biophysical, 635/667 nm fluorescence (AID 1147); details: streptavidin binding, higher = more signal;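 also: signal reflects streptavidin binding to arrayed compounds as a control protein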
Streptavidin (Streptomyces avidinii), sequence (P22629 whole entry, looked up): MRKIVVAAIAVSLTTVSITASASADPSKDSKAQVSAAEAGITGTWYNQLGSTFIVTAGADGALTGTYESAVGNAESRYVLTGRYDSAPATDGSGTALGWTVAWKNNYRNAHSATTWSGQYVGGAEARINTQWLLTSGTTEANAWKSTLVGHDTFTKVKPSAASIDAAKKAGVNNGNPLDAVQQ

[16] = small-molecule binders of probe aInhba, primary screen, biochemical, small-molecule microarray, 635/667 nm fluorescence (AID 1148); details: higher = more signal;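 also: score merges 667nm spot fluorescence with signal-to-noise for antibody binding to printed compounds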
Torsin-1A (Homo sapiens) [17] = biological target: Torsin-1A (Homo sapiens) (UniProt O14656); experiment: torsin A binders from cell lysate, primary screen, small-molecule microarray, wild-type, 635/667 nm (AID 1149); details: COS7 hTOR1A-WT lysate, 635 nm fluorescence, higher = more signal
Torsin-1A (Homo sapiens), sequence (O14656 whole entry, looked up): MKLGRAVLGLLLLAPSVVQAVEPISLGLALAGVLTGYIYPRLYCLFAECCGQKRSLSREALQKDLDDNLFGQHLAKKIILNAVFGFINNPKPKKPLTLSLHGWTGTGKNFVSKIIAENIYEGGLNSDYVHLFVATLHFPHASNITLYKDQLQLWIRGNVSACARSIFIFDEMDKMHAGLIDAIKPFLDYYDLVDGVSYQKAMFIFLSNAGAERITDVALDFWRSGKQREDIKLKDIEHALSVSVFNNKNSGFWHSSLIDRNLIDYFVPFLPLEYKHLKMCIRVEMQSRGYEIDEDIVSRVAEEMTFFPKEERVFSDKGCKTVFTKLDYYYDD

Torsin-1A (Homo sapiens) [18] = biological target: Torsin-1A (Homo sapiens) (UniProt O14656); experiment: small-molecule binders of mutant TOR1A in lysate, primary screen, cell lysate, small-molecule microarray, COS7 lysate, 635/667 nm fluorescence (AID 1150); details: COS7 hTOR1A mutant lysate, 635 nm fluorescence, higher = more signal;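 also: score pools 667 nm emission and signal to noise measuring lysate protein binding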
[19] = system: Sonic hedgehog protein (Shh); experiment: small-molecule binders of Shh protein, primary screen, biochemical, small-molecule microarray, 635/667 nm fluorescence (AID 1151); details: small-molecule microarray binding, 635 nm fluorescence; higher = more signal;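 also: Shh protein binding to compounds spotted on small-molecule microarray slides; score combines spot fluorescence intensity with signal-to-noise across triplicate slides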

SMILES	composite z-score [1]	composite z-score [2]	composite z-score [3]	composite z-score [4]	composite z-score [5]	composite z-score [6]	z-score [7]	composite z-score (Lefty1)	composite z-score [8]	z-score [9]	composite z-score [10]	z-score [11]	z-score [12]	z-score [13]	z-score [14]	composite z-score [15]	composite z-score [16]	composite z-score (Torsin-1A (Homo sapiens) [17])	composite z-score (Torsin-1A (Homo sapiens) [18])	composite z-score [19]
CC1CC/C=C\[C@H]2OC34C=CCN(C(C)C)C(=O)[C@H]3N(CCCO)C(=O)[C@@H]4C2C(=O)O1 (stereo not given in full)	1.41	-0.883	-0.716	-1.5	-1.07	-1.24	0.439	-0.837	-1.09	-0.623 (inactive)	-0.439	-1.03 (inactive)	1.15 (inactive)	0.601 (inactive)	0.371 (inactive)	-1.47	0.095	1.72	-1.29	0.533
CCCCc1nc2c(c3c1C[C@H](C)OC3)CN(CCC(C)C)CC2	0.965	1.13	0.0171	0.928	0.818	0.732	1.8	1.17	0.399	-0.438 (inactive)	0.122	-0.262 (inactive)	-0.578 (inactive)	7.7 (inactive)	-1.14 (inactive)	0.0392	-0.0074	0.888	0.622	0.992
COC(=O)[C@H](C)NC(=O)CCC1CC(OC(=O)NCc2cccc3ccccc23)CC2(CCCC(COC(=O)NCC3CCCCC3)O2)O1 (stereo not given in full)	0.876	1.22	0.234	0.986	0.591	1.4	-0.25	1.09	0.487	0.925 (inactive)	0.835	-0.426 (inactive)	-0.803 (inactive)	0.91 (inactive)	1.76 (inactive)	0.688	0.0543	1.02	1.05	1.43
Cn1c(=O)n2n(c1=O)[C@H]1[C@H](O)[C@@H]3O[C@@H]3C(=NOC[C@@H](O)COCc3ccco3)[C@H]1CC2	-0.272	0.722	0.0225	0.617	0.357	0.468	0.596	0.777	-0.0253	-0.508 (inactive)	0.0562	-0.0843 (inactive)	0.0712 (inactive)	0.248 (inactive)	0.496 (inactive)	0.548	0.0345	0.547	0.266	0.582
O=C1[C@H]2[C@H]3[C@H](O)[C@H](O)CC(=NOC[C@@H](O)COCc4ccco4)[C@H]3CC[C@H]2C(=O)N1Cc1ccc2c(c1)OCO2	0.729	-0.413	-0.237	-0.447	1.3	1.57	-0.0273	1.25	-0.186	0.546 (inactive)	0.138	-0.012 (inactive)	2.01 (inactive)	-0.657 (inactive)	0.0952 (inactive)	-0.405	-0.162	3.53	3.17	2.03
C=CC[C@@H]1C=C[C@H](ON=C[C@@H](OC)[C@H](C)C=CCC(=O)OC)[C@@H](CO)O1	-0.179	0.296	0.191	-0.613	0.234	0.13	-0.019	0.566	-1.06	0.191 (inactive)	0.313	0.669 (inactive)	0.0583 (inactive)	-0.957 (inactive)	-0.385 (inactive)	-0.259	0.157	0.434	0.352	0.224
CCN1C(=O)[C@H]2[C@H]3[C@H](O)[C@H](O)CC(=NOC[C@@H](C)[C@H](OCc4ccccc4)C(C)C)[C@@H]3CC[C@H]2C1=O	0.0486	0.472	-0.0745	0.58	-0.0316	-0.109	-0.925	0.192	0.564	0.646 (inactive)	0.0339	-0.994 (inactive)	0.683 (inactive)	0.513 (inactive)	0.435 (inactive)	0.251	-0.0458	0.221	1.05	0.119
O=C1[C@H]2[C@H]3[C@H](O)[C@H](O)CC(=NO[C@@H]4O[C@H](CO)[C@@H](O)[C@H](O)[C@H]4O)[C@@H]3CC[C@H]2C(=O)N1Cc1ccccc1	-0.58	-0.623	0.593	-0.247	-0.303	0.16	0.129	0.289	-0.0706	0.4 (inactive)	-0.0389	-0.435 (inactive)	0.0971 (inactive)	-0.929 (inactive)	0.488 (inactive)	-0.561	0.0925	-0.333	0.409	-0.37
CC(CCN1CCCCc2nc(C)c(C)cc21)=NOC(C)CN1CCCc2nc(C)c(C)cc21 (stereo not given)	-0.756	1.12	0.671	0.651	1.36	0.97	-0.12	1.45	0.766	-0.0885 (inactive)	0.871	-0.191 (inactive)	-0.812 (inactive)	-0.24 (inactive)	0.0936 (inactive)	1.42	0.637	1.19	0.863	1.73
CCOC(=O)[C@H](Cc1ccccc1)NC(=O)CCC1CC(OC(=O)NCc2ccc3c(c2)OCO3)CC2(CCCC(COC(=O)NCc3cccc(C(F)(F)F)c3)O2)O1 (stereo not given in full)	1	0.355	-0.15	-0.416	0.916	1.01	-0.659	0.955	0.229	0.794 (inactive)	-0.0271	-2.72 (inactive)	-0.518 (inactive)	-0.618 (inactive)	-0.0205 (inactive)	0.0284	0.0448	0.0337	0.134	1.17
